# BoNT-A LC inh2 – blocks Botulinum neurotoxin A light chain protease; inhibition, % at 10 µM; hit rate 0.17% among 360,000; multiplex microsphere protease substrate cleavage, flow cytometry; AID 588499; note: plate controls were buffer without enzyme for full effect and enzyme alone for no effect
# BoNT-F LC inh – blocks Botulinum neurotoxin F light chain protease | Multiplex microsphere protease cleavage assay, flow cytometry | inhibition, % at 10 µM | hit rate 0.22% among 360,000; in the data active = inhibition above about 35%, passing the limit was not always enough; inconclusive = no clear call, values can overlap the other calls; note: plate controls were buffer without enzyme for full effect and enzyme alone for no effect
# BH1578 lux ind – quorum light induction in luxS cqsA deficient V. cholerae. V. cholerae BH1578 lux reporter, luminescence, 6 h. activation, % at 18.7 µM. hit rate 0.16% among 350,000; in the data active = activation mostly above about 9.7%, no sharp cut-off; inconclusive = no clear call, values can overlap the other calls; inactive = mostly below about 3.7%
# Anthrax LF inh2 – blocks Bacillus anthracis lethal factor protease; multiplex microsphere protease cleavage assay, LF; inhibition, % at 10 µM; hit rate 0.12% among 360,000; AID 588501; note: plate controls were buffer without enzyme for full effect and enzyme alone for no effect
# Target sequence (P15917 whole entry, looked up): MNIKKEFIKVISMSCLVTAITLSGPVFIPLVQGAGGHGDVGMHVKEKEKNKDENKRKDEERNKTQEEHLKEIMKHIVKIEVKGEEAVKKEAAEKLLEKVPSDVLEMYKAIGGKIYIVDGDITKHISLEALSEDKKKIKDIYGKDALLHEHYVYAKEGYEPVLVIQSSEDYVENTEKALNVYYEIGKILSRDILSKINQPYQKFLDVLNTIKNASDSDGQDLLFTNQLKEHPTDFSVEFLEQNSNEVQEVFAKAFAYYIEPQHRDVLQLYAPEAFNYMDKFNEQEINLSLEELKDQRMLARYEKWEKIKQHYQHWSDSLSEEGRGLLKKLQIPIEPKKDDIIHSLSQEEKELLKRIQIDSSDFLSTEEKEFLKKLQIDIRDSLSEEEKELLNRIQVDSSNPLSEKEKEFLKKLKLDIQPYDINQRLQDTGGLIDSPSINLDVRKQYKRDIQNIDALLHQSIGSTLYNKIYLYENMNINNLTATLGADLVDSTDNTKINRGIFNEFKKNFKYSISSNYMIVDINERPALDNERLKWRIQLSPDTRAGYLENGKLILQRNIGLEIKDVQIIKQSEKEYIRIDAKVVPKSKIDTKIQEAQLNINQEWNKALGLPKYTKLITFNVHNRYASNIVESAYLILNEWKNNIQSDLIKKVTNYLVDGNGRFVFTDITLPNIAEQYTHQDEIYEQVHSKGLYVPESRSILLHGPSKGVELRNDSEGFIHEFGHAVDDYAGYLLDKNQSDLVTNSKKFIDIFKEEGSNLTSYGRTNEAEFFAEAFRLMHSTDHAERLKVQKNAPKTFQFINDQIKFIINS
# Bead autofluor – flagged as autofluorescent in microsphere protease counterscreen. AID 624483. fluorescence intensity (concentration not given with the values). hit rate 3.1% among 360,000. compound autofluorescence counterscreen, microsphere flow cytometry; stronger effect = higher value; in the data active = fluorescence intensity above about 16000; inconclusive = no clear call, values can overlap the other calls
# An asterisk follows results filed as active; i = inactive; ? = inconclusive; . = not tested or not shown. Compounds with a hit are over-represented: about 3.5% of the library has one in this group of screens. Cut-off read from the data, not from the text of the source, unless noted: active = inhibition above about 30%; inconclusive = no clear call, values can overlap the other calls; inactive = below that.
SMILES,BoNT-A LC inh2,BoNT-F LC inh,BH1578 lux ind,Anthrax LF inh2,Bead autofluor
Cc1ccc(Cl)c(OCCCCN(C)Cc2ccccc2)c1,?,-3.1,i,-2.9,22668*
CCOC(=O)C1=NN(N=O)C2(CC(=O)N(c3cc(C)cc(C)c3)C2=O)C1 (stereo not drawn),-3.6,-9.2,1.7,-1.8,24546*
CCN(CC)C(=O)CSc1nc2c(sc(=S)n2Cc2ccco2)c(=O)n1-c1ccccc1,-0.3,-1.8,-5.9,-2.0,20976*
COc1ccc(NC(=S)NCCc2ccccc2OC)c(OC)c1,-0.2,-0.9,-0.2,-7.8,16398*
CCOC(=O)c1ccc(NC(=O)CSCc2ccco2)cc1,?,-3.1,-0.2,0.0,16501*
COc1ccc(C2=NOC(Cn3nc(C(=O)NCc4cccc(Br)c4)cc3-c3ccccc3)C2)cc1 (stereo not drawn),-0.1,7.5,-0.6,4.9,3417
O=C(Nc1c(C(=O)N2CCCC2)cnn1-c1ccccc1)c1cccc(F)c1,?,-3.7,i,1.5,21118*
O=C(NCC12CC3CC(CC(C3)C1)C2)c1nc2ncccn2n1,1.7,-0.2,5.8,-7.9,19103*
O=C(CN1CCN(C(=O)CNC(=O)c2ccc(-c3ccccc3)cc2)CC1)Nc1ccccc1Cl,-0.1,0.7,-0.4,1.4,2874
CC(C)NS(=O)(=O)c1ccc(OCC(=O)N2CCN(Cc3ccc4c(c3)OCO4)CC2)c(Cl)c1,0.5,1.4,-0.7,0.4,20603*
CC1=CC(=C2C(=O)c3ccccc3C2=O)C=C(C)O1,7.5,2.6,i,4.3,2431
CCC(CC)C(=O)Nc1cccc(C(=O)NCCc2ccccc2)c1,-1.3,-7.5,-0.3,-1.6,4320
O=S(=O)(c1ccc(Cl)cc1)N1CCC(n2cnc3cc(C(F)(F)F)ccc32)CC1,-1.1,-1.5,i,0.2,16517*
C=CCn1c(SCC(=O)OCC)nc2cc(C(=O)NCc3ccco3)ccc2c1=O,1.0,-0.1,-6.2,-2.4,23049*
CCC(C)C(NC(=O)c1ccccc1NC(=O)c1ccc(OC)cc1)C(=O)NCCCn1ccnc1 (stereo not drawn),0.1,-21.3,-0.6,-3.1,3836
C/C(=N\N1CCCCCC1)c1c(O)n(-c2ccc(Cl)cc2)c(=O)[nH]c1=O,-0.2,-5.5,-0.5,-6.9,4156
CSc1nncn1/N=C/c1ccc2c(c1)OCO2,-3.8,-6.5,-1.0,-1.8,23493*
CCCCc1c(O)nc(N2CCN(Cc3ccccc3)CC2)[nH]c1=O,2.4,4.5,-2.0,0.1,21940*
CC(C)(C)c1ccc(-c2csc(NNC3=NCCCCC3)n2)cc1,?,-8.6,i,-1.7,20221*
CCCN(CCC)C(=O)Nc1cc(Cl)ccc1OC,-1.7,-2.6,2.3,-9.1,5103
Cc1nnc2ccc(N3CCC4(CC3)OCCO4)nn12,?,2.0,i,-1.4,23146*
O=C(c1cccs1)N1CCN(C(=O)C2CCCO2)CC1 (stereo not drawn),-0.4,-0.6,i,2.4,19685*
O=S(=O)(Nc1ccccc1)c1cccc2nsnc12,-3.2,?,-0.7,-3.4,3667
Cc1ccc(OCC(=O)N2CCN(C(=O)Cc3ccccc3)CC2)cc1,-0.2,-2.5,.,-3.9,3266
Cc1cc(-c2ccccc2)nc(N/N=C/c2ccco2)n1,-2.0,-5.0,-2.5,-3.3,24412*
SMILES,BoNT-A LC inh2,BoNT-F LC inh,BH1578 lux ind,Anthrax LF inh2,Bead autofluor
O=C(Nc1cscc1S(=O)(=O)c1ccccc1)c1ccccc1Cl,1.2,-0.6,-0.6,1.6,6001
Cc1ccccc1NC(=O)Nc1nc(C(N)C2CCCCC2)cs1 (stereo not drawn),-1.9,-42.4,-0.3,-7.6,3149
COC(=O)c1cc(-c2ccccc2)sc1N,0.2,9.4,-5.6,-3.0,3458
Cc1cccc2cc(CN(Cc3cccs3)Cc3nnnn3Cc3ccccc3)c(=O)[nH]c12,-0.8,7.4,i,-3.4,10131
Cc1nc(N2CCN(c3ccccc3)CC2)nc2c1C(=O)CC(c1ccccc1)C2 (stereo not drawn),6.2,5.8,7.1,-12.4,17903*
COc1cc(OC)cc(C(=O)NCC(=O)OC2CCCCC2=O)c1 (stereo not drawn),-1.2,-5.8,-0.3,0.5,4593
O=C(c1ccco1)N1CCN(C2CC(=O)N(c3ccc(F)c(Cl)c3)C2=O)CC1 (stereo not drawn),-4.7,-4.8,-0.4,-0.7,7183
CC(C)NC(=S)NNC(=O)C12CC3CC(CC(C3)C1)C2,?,-1.7,i,-2.6,24739*
CNC(=S)NNC(=O)c1cccn(Cc2ccc(Cl)c(Cl)c2)c1=O,0.6,-2.0,i,0.0,22977*
O=CN(/C=C1\Sc2ccccc2C1=O)Cc1ccccc1,1.7,3.2,i,1.2,22692*
O=c1c2ccccc2[se]n1-c1ccccc1,81.1*,38.3*,-0.5,3.6,7730
O=C(Nc1ccccc1C(=O)O)/C(=C/c1ccc(Cl)cc1Cl)NC(=O)c1ccco1,0.8,?,i,-0.3,4003
O=C(O)c1cccc(NS(=O)(=O)/C=C/c2ccccc2)c1,1.7,-0.5,5.9,-6.4,19766*
CCOc1ccc(C2SCC(=O)Nc3c2c(=O)[nH]n3C2CCCCCC2)cc1 (stereo not drawn),?,-7.9,i,-6.0,24510*
CN(C)CCCNS(=O)(=O)c1cc(Cl)ccc1Cl,?,-2.6,-2.5,-0.1,20853*
O=C1C2C3c4ccccc4C(c4ccccc43)C2C(=O)N1Cc1ccccn1 (stereo not drawn),-0.5,-9.9,-0.4,-5.0,4119
CCCN1CCc2c(sc3nc(SCC)n(-c4ccccc4)c(=O)c23)C1,33.9*,5.1,-0.6,14.8,5969
COc1cc(CN2CCCC(C)C2)cc([N+](=O)[O-])c1O (stereo not drawn),0.0,-1.7,-0.2,0.5,23731*
CC(=O)N1CCN(Cc2nc3cc(NC(=O)c4cccc(Br)c4)ccc3n2C)CC1,0.1,-4.0,-0.5,-5.5,5804
c1ccc(C(=C2CCCO2)c2ccccc2)cc1,-0.3,-4.6,-2.2,0.9,3314
Cc1cccc(C)c1NC(=O)CSc1nnc(CCCCCNC(=O)OC(C)(C)C)o1,-2.0,-5.6,i,-10.5,16539*
CC(C)c1cc(C(=O)Nc2cccc(Cl)c2)no1,14.2,14.1,2.1,-11.9,18450*
COc1cc(NC(=O)CN2C(=O)CSc3ccc(S(=O)(=O)N4CCCC4)cc32)cc(OC)c1,1.2,5.8,i,-2.0,5073
Cc1ccc(CNC(=O)CN2C(=O)C3(OCCCO3)c3ccccc32)cc1,37.7*,39.8*,i,-20.7,11499
Nc1nnc(SCC(=O)NC23CC4CC(CC(C4)C2)C3)s1,-1.0,-1.4,i,-4.4,21047*
SMILES,BoNT-A LC inh2,BoNT-F LC inh,BH1578 lux ind,Anthrax LF inh2,Bead autofluor
Cc1ccc(Cc2c(-c3cccc(Cl)c3)nc3cc(C)c(Br)c(C)n23)cc1,-0.1,-8.9,.,2.4,5438
Cc1cc(C(=O)NCc2cccnc2)no1,-0.1,2.3,i,-3.0,22225*
Cc1ccc(CN2C(=O)CCC2C(=O)NCc2ccc(F)cc2)cc1 (stereo not drawn),0.0,1.0,-0.8,-8.3,3571
O=C(Nc1ccccc1C(F)(F)F)c1cc(-c2ccccc2O)on1,-1.4,-8.7,-0.4,-2.9,10120
COC(=O)CN(c1cc([N+](=O)[O-])ccc1OC)S(C)(=O)=O,0.5,-1.3,-0.1,-7.7,4478
COc1ccc(CCNC(=O)C2CCC(=O)N2Cc2ccccc2Cl)cc1OC (stereo not drawn),-0.4,4.4,i,5.0,3434

# Screening data from PubChem.
